Measurements: PubChem BioAssay (NCATS)
Values joined by “and” are separate entries in the source; they are usually repeats but may differ in a detail not shown here. Equal values may be shown once. Inconclusive results are not listed. Active and inactive are the calls of the source. The call rests on the fitted dose curve; in most records, active means well fitted inhibition curve with a large enough effect; inconclusive means small, poorly fitted or top-dose-only effect; inactive means flat fitted curve, though single readings scatter.

Tests used:
[1] = Drug repurposing screens with cells derived from glioblastoma tumor samples (AID 1345199); settings: GBM patient neurospheres viability, ATP luminescence, 48 h; further: nearly all actives have a fitted effect of over 40% in size
Method in brief: (§1)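 Four patient lines of CD133+ GBM neurospheres were screened at several concentrations; hits were retested in those lines plus three slower-growing GBM lines, using 48-hour treatment and ATP-based viability.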

[2] = test system: astro; assay: as above; settings: viability, ATP luminescence, 48 h; series mostly up to 45.9 µM
Method in brief: as §1

[3] = at 45.9 µM (top of the series), tumour line B
[4] = at 45.9 µM (top of the series), tumour line D
[5] = at 46 µM (top of the series), tumour line A
[6] = at 46.1 µM (top of the series), tumour line C
[7] = at 20 µM (top of the series), tumour line C
[8] = at 21.2 µM (top of the series), tumour line B
[9] = at 21.2 µM (top of the series), tumour line D
[10] = at 21.3 µM (top of the series), tumour line A
On the % scale 0 is the no-effect control and ±100 the full control effect; potency means the concentration at half of the fitted maximal effect.

CN[C@@H]1[C@H](O[C@H]2[C@H](O[C@H]3[C@H](O)[C@@H](O)[C@H](N=C(N)N)[C@@H](O)[C@@H]3N=C(N)N)O[C@@H](C)[C@]2(O)CO)O[C@@H](CO)[C@H](O)[C@H]1O
inactive: activity, negative = cell killing [1, 3] -12.7% | activity, negative = cell killing [1, 4] -12.4% | activity, negative = cell killing [1, 5] -5.62% | activity, negative = cell killing [1, 6] -12.6% | Potency [2]

C=Cc1c(C)c2cc3nc(cc4[nH]c(cc5nc(cc1[nH]2)C(C)=C5CCC(=O)OC)c(CCC(=O)O)c4C)[C@@]1(C)C3=CC=C(C(=O)OC)[C@H]1C(=O)OC
inactive: activity, negative = cell killing [1, 3] -5.62% | activity, negative = cell killing [1, 4] -3.48% | activity, negative = cell killing [1, 5] -5.65% | activity, negative = cell killing [1, 6] -20.1% | Potency [2]

CC(C)[C@@H]1CC[C@@H](C)C[C@H]1OC(=O)c1ccccc1O
inactive: activity, negative = cell killing [1, 3] -16.3% | activity, negative = cell killing [1, 4] -12.7% | activity, negative = cell killing [1, 5] -21.2% | activity, negative = cell killing [1, 6] -34.9% | Potency [2]

O=C(NNCNNC(=O)c1ccncc1)c1ccncc1
inactive: activity, negative = cell killing [1, 3] -12% | activity, negative = cell killing [1, 4] -9.77% | activity, negative = cell killing [1, 5] -25.1% | activity, negative = cell killing [1, 6] -23% | Potency [2]

COC(=O)CCC[N+](C)(C)C
inactive: activity, negative = cell killing [1, 3] 2.12% | activity, negative = cell killing [1, 4] -8.53% | activity, negative = cell killing [1, 5] -30.6% | activity, negative = cell killing [1, 6] -18.9% | Potency [2]

CC(=O)NCCCS(=O)(=O)O
inactive: activity, negative = cell killing [1, 3] -1.38% | activity, negative = cell killing [1, 4] -1.99% | activity, negative = cell killing [1, 5] -10.5% | activity, negative = cell killing [1, 6] -6.16% | Potency [2]

Nc1nc2c(c(=O)[nH]1)N(C=O)C(CNc1ccc(C(=O)N[C@@H](CCC(=O)O)C(=O)O)cc1)CN2 (stereo not given in full)
inactive: activity, negative = cell killing [1, 7] -2.81% | activity, negative = cell killing [1, 8] -5.52% | activity, negative = cell killing [1, 9] -5.96% | activity, negative = cell killing [1, 10] -10.3% | Potency [2]

C=CCOc1ccc(CC(=O)O)cc1Cl
inactive: activity, negative = cell killing [1, 3] 0.88% | activity, negative = cell killing [1, 4] 1.11% | activity, negative = cell killing [1, 5] -23% | activity, negative = cell killing [1, 6] 0.211% | Potency [2]

O=C(OCc1ccccc1)c1cccnc1
inactive: activity, negative = cell killing [1, 3] -17.7% | activity, negative = cell killing [1, 4] -1.76% | activity, negative = cell killing [1, 5] -18.6% | activity, negative = cell killing [1, 6] 7.49% | Potency [2]

CC(C)[C@@H](N)C(=O)O
inactive: activity, negative = cell killing [1, 3] -4.72% | activity, negative = cell killing [1, 4] -10.1% | activity, negative = cell killing [1, 5] -15.5% | activity, negative = cell killing [1, 6] -0.187% | Potency [2]

CSCCC(N)C(=O)O (stereo not given)
inactive: activity, negative = cell killing [1, 3] -9.94% | activity, negative = cell killing [1, 4] -6.77% | activity, negative = cell killing [1, 5] -11.9% | activity, negative = cell killing [1, 6] -3.8% | Potency [2]

NC(=O)CC[C@@H]1NC(=O)[C@H](Cc2ccccc2)NC(=O)[C@H](Cc2ccc(O)cc2)NC(=O)[C@@H](N)CSSC[C@@H](C(=O)N2CCC[C@H]2C(=O)N[C@@H](CCCN=C(N)N)C(=O)NCC(N)=O)NC(=O)[C@H](CC(N)=O)NC1=O
inactive: activity, negative = cell killing [1, 3] -4.7% and -11.9% | activity, negative = cell killing [1, 4] -8.98% and -1.09% | activity, negative = cell killing [1, 5] -23.2% | activity, negative = cell killing [1, 6] 9.23% and 16.1% | Potency [2]

CCC(Oc1ccccc1)C(=O)N[C@@H]1C(=O)N2[C@@H]1SC(C)(C)[C@@H]2C(=O)O (stereo not given in full)
inactive: activity, negative = cell killing [1, 3] -4.6% | activity, negative = cell killing [1, 4] -5.25% | activity, negative = cell killing [1, 5] -9.92% | activity, negative = cell killing [1, 6] -0.932% | Potency [2]

CCOC(=O)c1cc(-c2ccccc2)nc2ccc(C)cc12
inactive: activity, negative = cell killing [1, 3] -20.9% | activity, negative = cell killing [1, 4] 9.36% | activity, negative = cell killing [1, 6] -13.3% | Potency [2]
active: Potency ([1]; tumour line A) 12.6 µM

CC[C@H](CC[C@@H](C)[C@H]1CC[C@H]2[C@@H]3CC=C4C[C@@H](O)CC[C@]4(C)[C@H]3CC[C@]12C)C(C)C
inactive: activity, negative = cell killing [1, 3] -10.4% | activity, negative = cell killing [1, 4] -2.23% | activity, negative = cell killing [1, 5] -16.4% | activity, negative = cell killing [1, 6] -13.1% | Potency [2]

NC(=O)c1ccc[n+]([C@@H]2O[C@H](COP(=O)([O-])OP(=O)(O)OC[C@H]3O[C@@H](n4cnc5c(N)ncnc54)[C@H](O)[C@@H]3O)[C@@H](O)[C@H]2O)c1
inactive: activity, negative = cell killing [1, 7] -16.9% | activity, negative = cell killing [1, 8] 8.41% | activity, negative = cell killing [1, 9] -3.83% | activity, negative = cell killing [1, 10] -22.7% | Potency [2]

NC(N)=NCC1COC2(CCCCC2)O1 (stereo not given)
inactive: activity, negative = cell killing [1, 7] -12.8% | activity, negative = cell killing [1, 8] -14.2% | activity, negative = cell killing [1, 9] -12.9% | activity, negative = cell killing [1, 10] -18.6% | Potency [2]

O=C(CO)[C@@H](O)[C@H](O)[C@@H](O)C(=O)O
inactive: activity, negative = cell killing [1, 3] -4.69% | activity, negative = cell killing [1, 4] -4.84% | activity, negative = cell killing [1, 5] -22.3% | activity, negative = cell killing [1, 6] -9.16% | Potency [2]

CC(C)(C)CC(C)(C)c1cc(Cc2cc(C(C)(C)CC(C)(C)C)cc(-n3nc4ccccc4n3)c2O)c(O)c(-n2nc3ccccc3n2)c1
inactive: activity, negative = cell killing [1, 3] -3.94% | activity, negative = cell killing [1, 4] -1.11% | activity, negative = cell killing [1, 5] -36.5% | activity, negative = cell killing [1, 6] -23.5% | Potency [2]
